Most compounds without a hit are left out; they make up all but 2.2% or so of the library.
CHO-K1 Ca ag – counter-screen for M1 agonists: effect in parental CHO-K1 cells. Fluo-8 calcium fluorescence; scaled to maximal ATP response, vehicle zero. activation, % at 3 µM. actives 0.48% (n = 360,000); in the data active means activation above about 15%;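 further: untransfected CHO-K1 host cells lacking M1 receptor as counterscreen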
CHO-K1 Ca PAM – nonselective calcium activators in parental CHO-K1 cells, primary screen, counter-screen for M1 PAM project, cell-based, Fluo-8 calcium fluorescence, full deck, 1536-well. activation, % at 3 µM. actives 0.02% (n = 360,000). ATP EC20; 0% at ATP EC20, 100% at ATP max;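 active means activation above the run cutoff, the mean activation of all test compounds plus 3 SD, cut at about 40% in these data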;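 further: peak over basal fluorescence ratio in a 140 s read after ATP addition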
ANO1 activ – TMEM16A chloride channel activators or potentiators, primary screen, cell-based, HTS. HEK293 TMEM16A/YFP-H148Q/I152L, iodide quench fluorescence; hits give low values. Anoctamin-1 (Mus musculus), Q8BHY3. AID 623877, 2012. actives 0.3% (n = 340,000). B-score at 10 µM;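 active means fluorescence-ratio B-score plate-corrected deviation score at least 3 library SD below zero, with starting fluorescence score within 5 deviations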;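 further: channel opened by trigger with iodide after compound preincubation; score built on the fluorescence ratio of max minus min over baseline; more negative score means more quench and so TMEM16A activation or potentiation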
NTR1 ag – agonists of human NTR1, primary screen, imaging, U2OS cells, beta-arrestin-GFP, high content; NTR1-U2OS beta-arrestin-GFP spot imaging, agonist mode; actives 0.17% (n = 330,000); activation, % at 20 µM; AID 493036, 2011;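 active means activation at or above 40% of the spot to cytoplasm intensity ratio, with at least 20 cells analyzed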;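 further: 0% = DMSO without peptide and 100% = 100 nM NTR1 peptide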
Target sequence (P30989 whole entry, looked up): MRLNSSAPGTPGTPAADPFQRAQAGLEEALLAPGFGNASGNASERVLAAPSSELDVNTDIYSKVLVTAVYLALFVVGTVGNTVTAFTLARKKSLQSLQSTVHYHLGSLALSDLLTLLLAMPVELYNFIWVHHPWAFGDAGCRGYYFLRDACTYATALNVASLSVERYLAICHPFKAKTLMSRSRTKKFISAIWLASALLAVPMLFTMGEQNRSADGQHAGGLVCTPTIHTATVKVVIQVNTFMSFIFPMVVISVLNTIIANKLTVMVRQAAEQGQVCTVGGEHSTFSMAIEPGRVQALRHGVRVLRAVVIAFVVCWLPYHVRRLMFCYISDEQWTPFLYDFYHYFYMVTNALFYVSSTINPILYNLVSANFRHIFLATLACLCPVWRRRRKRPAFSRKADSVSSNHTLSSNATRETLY
TMEM16A inh – TMEM16A chloride channel inhibitors, primary screen, cell-based, HTS; Anoctamin-1 (Mus musculus), Q8BHY3; HEK293 TMEM16A/YFP iodide influx fluorescence, ionomycin; normalized B-score (activity score, 25-100; higher = stronger inhibition) at 10 µM; actives 1.2% (n = 310,000); AID 588511, 2011;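 active means ratio plate-corrected score three or more library SD toward inhibition, starting fluorescence score within five deviations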;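 further: score derived from kinetic fluorescence span divided by baseline fluorescence per well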
CHO-K1 Ca antag – M1 antagonist counterscreen hit in parental CHO-K1 cells. actives 0.6% (n = 360,000). ATP-induced calcium, Fluo-8 fluorescence. inhibition, % at 3 µM;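 active means inhibition above a per-plate cutoff, the plate's mean sample inhibition plus 3 SD, cut at about 24% in these data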;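 further: 0% = DMSO plus EC80 ATP and 100% = DMSO alone without ATP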
* = called active by the depositor; i = inactive; . = no result shown.

SMILES	CHO-K1 Ca ag	CHO-K1 Ca PAM	ANO1 activ	NTR1 ag	TMEM16A inh	CHO-K1 Ca antag
COc1ccc(-c2noc(CCC(=O)Nc3cccc(C(=O)NC4CC4)c3)n2)cc1OC	4	9	.	.	.	-8
O=C(C1=NN[C@@H]2C(=O)N(Cc3ccccc3)C(=O)[C@H]12)c1ccc([N+](=O)[O-])cc1	23*	22	i	0	i	-7
N#CC(c1ccc(Cl)cc1)c1ccc2c(C(F)(F)F)cc(C(F)(F)F)nc2n1 (stereo unspecified)	10	9	i	11	100*	24*
CCCC(C)C(=O)Nc1ncc(S(=O)(=O)c2ccc([N+](=O)[O-])cc2)s1 (stereo unspecified)	36*	6	i	15	i	14
CCNc1nc(NC(C)C)nc(N(C#N)Cc2ccccc2)n1	16*	13	i	3	i	-3
CCC(C(=O)Nc1cccc(C(F)(F)F)c1)c1ccccc1 (stereo unspecified)	2	19	-6.6*	1	i	16
Cc1cc2nc(NC(=O)C3(C)CCN(C)C3)[nH]c2cc1C (stereo unspecified)	0	-4	.	.	.	0
CC(C)(C)c1ccc(C(=O)NC(CC(=O)O)c2ccc(OC3CCCC3)cc2)cc1 (stereo unspecified)	1	9	i	-2	i	-23
CN(c1ccc(O)cc1)c1nc(-c2cccs2)cs1	1	15	i	9	25*	-5
COc1ccc(-n2ccnc(SCC(=O)NCc3ccccc3Cl)c2=O)cc1	0	-14	i	0	i	3
Oc1ccccc1C1=NC(c2ccccc2)NC(c2ccccc2)C1 (stereo unspecified)	0	-16	.	.	.	26*
C/C(=N\NC(=O)Cc1ccc(Cl)c(Cl)c1)c1cccnc1	0	7	i	2	i	44*
Cc1cc(C(O)c2ncc(-c3cccc4ccccc34)[nH]2)ccc1F (stereo unspecified)	0	-10	.	.	.	24*
CCC(C)C(CO)NCCCn1cnc2c(OCc3ccccc3)ncnc21 (stereo unspecified)	0	17	.	.	.	-6
O=C(CSc1nc2ncc(Br)cc2[nH]1)c1ccc([N+](=O)[O-])cc1	1	16	i	3	i	-3
Cc1cc(C)nc(/N=C(\N)Nc2ccc(CC(=O)OC(C)C)cc2)n1	37*	-31	i	3	i	45*
CCN(C(=O)COC(=O)c1ccccc1Cc1ccccc1)c1c(N)n(Cc2ccccc2)c(=O)[nH]c1=O	0	1	i	.	.	-10
O=C(Nc1cccc(NC(=O)c2cccc(Cl)c2)c1)c1cccnc1	6	-8	i	-2	i	16
COC(=O)C[C@H](NC(=O)Cn1cc(C)c(=O)[nH]c1=O)C(=O)OC	1	10	.	.	.	6
CC(C)NC(=O)N(C)C[C@H]1Oc2c(NC(=O)C3CC3)cccc2C(=O)N([C@H](C)CO)C[C@@H]1C	0	20	i	4	.	-12
Cc1cc(C(=O)COC(=O)c2ccccc2O)c(C)n1CC1CCCO1 (stereo unspecified)	10	-3	i	3	.	-6
CC(=O)c1ccc(-c2nnc(CCC(=O)N(C)Cc3cccc4cnccc34)o2)s1	1	7	i	2	i	-2
COc1ccc(NC(=O)/C(Cl)=C(/Cl)S(=O)Cc2ccc(Cl)cc2)cn1 (stereo unspecified)	1	-14	i	-1	.	30*
CC(=O)NC(c1ccccc1)c1nc(/C=C/c2ccccc2)cs1 (stereo unspecified)	1	9	.	.	.	-2
O=C(N/N=C/c1cc(Br)cc(Br)c1O)c1cccc(N2CCCC2=O)c1	-1	1	i	5	i	34*
SMILES	CHO-K1 Ca ag	CHO-K1 Ca PAM	ANO1 activ	NTR1 ag	TMEM16A inh	CHO-K1 Ca antag
Cc1ccc(NC(=O)CCS(=O)(=O)c2ccc3nc(C)sc3c2)c(C)c1	0	6	.	.	.	-5
COc1cc(/C=C2/C(=O)NN(c3ccc(F)cc3)C2=O)cc(Cl)c1O	0	3	i	3	i	-4
OCCNc1nc2nonc2nc1NCCO	0	13	i	1	i	-5
COc1ccc(Cc2nnc(NC(=O)c3ccc(F)cc3)s2)cc1OC	0	-18	i	-1	i	29*
Cc1ccc(N2CCC3CC2c2cc(-c4ccc(C(F)(F)F)cc4)ccc23)cc1 (stereo unspecified)	-1	-7	.	.	.	9
CC(OC(=O)c1ccccc1NS(=O)(=O)c1cccc(C(F)(F)F)c1)C(=O)N(C)Cc1ccccc1 (stereo unspecified)	2	18	i	0	100*	0
NC(=O)C1CCN(c2ccc(S(=O)(=O)N3CCC(Cc4ccccc4)CC3)cn2)CC1	19*	8	i	-2	i	5
CSc1ccc(CN(C)C(=O)c2cccc(S(=O)(=O)NCc3ccccc3)c2)cc1	12	1	i	2	100*	-14
COc1ccccc1NS(=O)(=O)c1cc(C(=O)NCc2ccncc2)ccc1C	1	19	i	1	i	-5
CCc1ccc(C(O)c2ncc(-c3ccccc3OC)[nH]2)cc1 (stereo unspecified)	4	6	.	.	.	-10
COC(=O)c1ccccc1NC(=O)COc1ccc2c(c1)OCO2	2	-7	i	2	i	30*
COC(=O)[C@@]1(C(C)C)N=C(c2cc(OC)c(OC)c(OC)c2)[C@]2(O1)C(=O)Nc1ccc(F)cc12	4	30	.	.	.	-35
COc1ccc(NC(=O)NS(=O)(=O)c2ccc(C)cc2)cn1	5	-4	-7.5*	.	i	-4
COC(=O)c1cc(NC(=S)NCc2ccc(Cl)cc2)cc(C(=O)OC)c1	13	-5	i	15	i	24*
O=C(NC1CCCCC1)C1c2ccccc2OCC(=O)N1CCc1ccccc1 (stereo unspecified)	0	13	.	.	.	-7
O=C(NCc1ccc(F)c(F)c1)c1cccc2c(-c3cccnc3)coc12	12	1	.	.	.	2
Cc1ccc(S(=O)(=O)N2Cc3ccccc3CC2C(N)=O)cc1 (stereo unspecified)	0	-12	.	.	.	-3
COc1ccc(C(=O)C2CCCN(C(=O)CCc3scnc3C)C2)c(C)c1 (stereo unspecified)	18*	12	i	-1	i	3
Cc1cc(C)c(C(O)c2ncc(-c3ccccc3F)[nH]2)c(C)c1 (stereo unspecified)	2	12	.	.	.	3
CCCS(=O)(=O)NC(=O)C1(C)CCN(C(=O)c2ccc3c(c2)OCO3)C1 (stereo unspecified)	0	-1	.	.	.	-2
